Assay outcomes: PubChem, several laboratories
GRK2 inh – inhibitors of human GRK2 displacing RNA aptamer. P25098. bead flow cytometry, FAM-aptamer displacement from GRK2. inhibition of aptamer binding, % at 10 µM. 0.59% of 330,000 active. AID 488847;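 active = inhibition of aptamer binding above 40%, roughly 3 SD of noise, on plates passing a quality check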;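 also: median bead fluorescence of bound FAM aptamer so fluorescent compounds give negative values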
Cardio protect – myocardial damage modulation in H9c2 cells; H9c2 cardiomyocytes, H2O2 injury protection, ATPLite, 2 h; protection from H2O2 cell death, % at 20 µM; 0.63% of 360,000 active; AID 588492;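 active = compounds giving at least 50% protection of heart cells from peroxide-induced death in the single-dose screen, raw or plate-pattern-corrected value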;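 also: 0% = DMSO wells with peroxide and 100% = DMSO wells without peroxide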
HDAC3 inh – inhibitors of human histone deacetylase 3. O15379. recombinant HDAC3, fluorogenic peptide/trypsin coupled, fluorescence. inhibition, % at 8.3 µM. 0.15% of 320,000 active. AID 2718; in the data active = inhibition above about 26%, passing the limit was not always enough
Neddyl block – inhibitors of human cullin neddylation | AID 651699 | 0.58% of 360,000 active | TR-FRET cullin neddylation, biochemical | inhibition, % at 25 µM; in the data active = inhibition above about 36%
Target sequence (P61081 whole entry, looked up): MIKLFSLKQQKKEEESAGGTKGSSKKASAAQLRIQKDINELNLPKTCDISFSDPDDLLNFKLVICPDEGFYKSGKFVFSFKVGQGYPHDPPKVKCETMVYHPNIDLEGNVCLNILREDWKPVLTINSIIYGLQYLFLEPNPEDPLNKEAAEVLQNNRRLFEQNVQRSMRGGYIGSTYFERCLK
Target sequence (Q13564 whole entry, looked up): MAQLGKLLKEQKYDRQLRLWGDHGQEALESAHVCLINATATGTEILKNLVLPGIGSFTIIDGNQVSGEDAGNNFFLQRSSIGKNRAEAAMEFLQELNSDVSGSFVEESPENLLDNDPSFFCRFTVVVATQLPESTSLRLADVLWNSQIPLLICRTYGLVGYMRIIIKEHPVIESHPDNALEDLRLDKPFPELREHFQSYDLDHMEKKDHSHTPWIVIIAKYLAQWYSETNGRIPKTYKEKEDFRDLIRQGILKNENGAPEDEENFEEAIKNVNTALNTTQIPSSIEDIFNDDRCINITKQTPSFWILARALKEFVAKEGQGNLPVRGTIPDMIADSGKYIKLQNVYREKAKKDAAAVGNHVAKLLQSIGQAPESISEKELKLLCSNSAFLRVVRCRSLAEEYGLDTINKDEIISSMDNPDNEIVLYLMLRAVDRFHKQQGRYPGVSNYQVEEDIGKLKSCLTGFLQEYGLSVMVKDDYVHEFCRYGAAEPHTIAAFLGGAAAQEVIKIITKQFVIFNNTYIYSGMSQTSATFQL
GRK2 CP1 – confirmation of human GRK2 inhibitors displacing RNA aptamer; shares compounds with GRK2 inh; bead-bound GRK2, FAM-aptamer displacement, flow cytometry; aptamer displacement, % at 10 µM; 4% of 2,000 active;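 active = aptamer displacement above 40%, near three times the noise of non-fluorescent compounds, on plates passing quality checks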;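 also: negative values mostly reflect intrinsic compound fluorescence rather than true enhancement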
FAM quench CP1 – aptamer fluorescence quenching in GRK2 counter-screen; shares compounds with GRK2 inh; Carboxyfluorescein RNA aptamer on beads, flow cytometry quenching; active compounds read low; fluorescence response (% of DMSO), % at 10 µM; 2,000 tested, under 10 active;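 active = compounds that quench the bead-bound fluorescent RNA probe, cutting fluorescence to under half of the solvent control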;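 also: counterscreen run without GRK2 so only probe quenching by compound is measured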
GRK2 CP2 – human GRK2 inhibition confirmation, cherry pick 2 | shares compounds with GRK2 inh | bead-bound GRK2, FAM-aptamer displacement, flow cytometry | AID 504782 | inhibition of aptamer binding, % at 10 µM | 360 tested, under 10 active;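 active = inhibition of aptamer binding above 40%, about triple the noise seen with nonglowing compounds, on plates passing quality control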;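 also: negative values mostly come from compounds that fluoresce themselves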
FAM quench SP – aptamer fluorescence quenching in GRK2 counter-screen; carboxyfluorescein RNA aptamer beads, flow cytometry quenching; active compounds read low; AID 588494; 360 tested, under 10 active; shares compounds with GRK2 inh; fluorescence response vs DMSO, % at 10 µM;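 active = response vs DMSO under 50%, meaning signal dropped by over half, treated as fluorescence quencher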;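 also: labelled aptamer on streptavidin beads without GRK2 as a quench counter-screen; 100% = bead fluorescence of DMSO wells and lower means quenching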
* = called active by the depositor; / = no result shown. A selection: hits, their analogues and other compounds. The true share with any hit is near 1.8%.

SMILES	GRK2 inh	Cardio protect	HDAC3 inh	Neddyl block	GRK2 CP1	FAM quench CP1	others
NS(=O)(=O)c1ccc(CCNC(=O)c2ccc(OCC3CCCO3)cc2)cc1 (stereo unspecified)	0	3	-6	4	/	/
O=C(CSc1nc2ccccc2[nH]1)N1CCN(S(=O)(=O)c2ccc(Cl)cc2)CC1	45*	-12	-4	-3	2	96
CN(c1cccc(NC(=O)c2ccc(Cl)c(S(=O)(=O)Nc3ccccc3)c2)c1)S(C)(=O)=O	3	6	-8	0	/	/
Cc1ccc(CNC(=O)CCC2CCCN(C(=O)c3ccc4c(c3)OCO4)C2)o1 (stereo unspecified)	45*	1	3	8	-2	93
COc1cccc(-c2oc3c(c2-c2ccc(Br)nc2)C(O)CCC3)c1 (stereo unspecified)	/	/	/	-1	/	/
C[C@H](CO)N1C[C@H](C)[C@@H](CN(C)S(=O)(=O)c2cn(C)cn2)OCc2cn(nn2)CCCC1=O	/	2	/	2	/	/
COc1cc(/C=N/NC(=O)c2ccccc2NS(=O)(=O)c2cccs2)ccc1O	/	16	/	29	/	/
O=C(Nc1ccccc1)C(=O)Nc1ccccn1	47*	-12	-3	5	0	92
O=C(NN1C(=O)/C(=C/C=C/c2ccco2)SC1=S)c1ccncc1	79*	4	/	16	12	101
CC(=O)c1ccc(NC(=O)c2cccc(N3C(=O)c4ccccc4C3=O)c2)cc1	48*	-4	-5	8	/	/	GRK2 CP2=-254;FAM quench SP=101
CCC(C)NC(=O)CNC(=O)c1nn(-c2ccc(OC)cc2)c(=O)c2ccccc12 (stereo unspecified)	44*	19	-3	/	-2	93
OCCC1CN(Cc2ccc(-n3cccn3)cc2)CCN1Cc1ccccc1 (stereo unspecified)	0	-1	12	6	/	/
Cc1ccc(CN2CCN(CC(C)C)C(CCO)C2)s1 (stereo unspecified)	97*	14	1	7	-1	98
CC(C)(C)c1ccc(C2C3=C(CCCC3=O)NC3=C2C(=O)c2ccccc23)cc1 (stereo unspecified)	51*	-6	2	-15	1	99
CC(C)c1ccc(S(=O)(=O)N2CCN(C(=O)CCc3nc4ccccc4c(=O)[nH]3)CC2)cc1	/	44	/	4	/	/
COc1ccc(C2=NO[C@@H]3C(=O)N(c4ccc5c(c4)OCCO5)C(=O)[C@H]23)cc1OC	0	4	-10	7	/	/	GRK2 CP2=18;FAM quench SP=104
Cc1ccc(CNC(=O)c2ccc(N3CCc4ccccc43)c([N+](=O)[O-])c2)cc1	3	-4	3	-27	0	98
CN(CC(=O)Nc1ccccc1C(F)(F)F)C(=O)CCc1nc2ccccc2c(=O)[nH]1	0	21	-3	8	/	/
CC(C(=O)N1CCOCCOCCOCC1)N1C(=O)c2ccccc2C1=O (stereo unspecified)	86*	-9	-2	5	-1	98
N#Cc1ccc(/C=C/C(=O)c2ccccc2)cc1	51*	-14	12	1	2	97
CSc1ccc(S(=O)(=O)NCc2ccc(C)cc2)cc1	71*	-3	1	-19	0	102
O=C(Nc1cccc([N+](=O)[O-])c1)Nc1cnccn1	0	-3	13	-16	/	/
CCN(CC)CCCN=C1N[C@@H](c2cccc(F)c2)C(C(=O)OC)=C(C)N1Cc1ccccc1	51*	-12	10	-30	/	/	GRK2 CP2=1;FAM quench SP=100
CCCCCC(=O)Nc1cccc(C2=NOC3(C2)C[C@H](C(N)=O)N(C(=O)COc2ccc(Cl)cc2)C3)c1 (stereo partly specified)	1	-3	6	-21	/	/	GRK2 CP2=11;FAM quench SP=98
COC(=O)N/N=C/C1=CCC2CC1C2(C)C (stereo unspecified)	0	-2	-6	-7	/	/
SMILES	GRK2 inh	Cardio protect	HDAC3 inh	Neddyl block	GRK2 CP1	FAM quench CP1	others
CSC1=NC(=O)/C(=C/c2ccc(SC)cc2)S1	58*	-15	1	15	2	103
CCOC(=O)c1ccc(NC(=S)N2CCN(c3ccc(N4CCOCC4)nn3)CC2)cc1	3	-5	12	/	/	/
O=C(COc1ccccc1)Nc1cccc(-c2ccc(N3CCOCC3)nn2)c1	0	-14	-2	-2	1	94
COCCNC(=O)c1cc2cc3ccc(OC)cc3nc2o1	0	0	-92	/	/	/
Cc1ccc(NC(=O)CN(C)C(=O)c2cccc(S(=O)(=O)NCc3ccccc3)c2)cc1	91*	-2	3	3	-3	110
Cc1ccc(C(=O)COc2nc(C)nc3ccccc23)cc1	0	2	-14	4	/	/
CCCN(CCC)CCCNC(=O)c1ccc(CS(=O)(=O)c2c(Cl)cccc2Cl)o1	48*	5	5	-5	/	/	GRK2 CP2=-14;FAM quench SP=99
CCOc1ccc2c(S(=O)(=O)O)cccc2c1[N+](=O)[O-]	/	1	/	-33	/	/
O=c1c2cc([N+](=O)[O-])ccc2nc2n1CCCC2	64*	-3	1	-31	1	99
COc1cc(OC)cc(C(=O)Nc2ncn[nH]2)c1	77*	3	7	-30	-5	101
Cc1ccc(Oc2nc3ccccn3c(=O)c2/C=C(\C#N)C(=O)NC2CCS(=O)(=O)C2)cc1 (stereo unspecified)	75*	3	2	28	1	92
Cc1cc(/C=C(/C#N)C(=O)O)c(C)n1CCC(C)C	0	-2	5	9	/	/
COCCCNCCCCOc1ccc(Br)cc1Cl	41*	23	4	-2	/	/	GRK2 CP2=14;FAM quench SP=99
Cc1oc(-c2ccccc2Cl)nc1CSCC(=O)NC1CCCC1	30	1	0	4	0	99
COC(=O)c1cc(OC)c(OC)cc1NCC(=O)Nc1ccc(OC)c(OC)c1	2	14	1	16	/	/
CCn1c(CNC(=O)Cc2ccc(OC)cc2)nnc1SCC(=O)c1ccccc1	/	0	/	-6	/	/
CCN(CC)S(=O)(=O)c1ccc(N2CCOCC2)c(NC(=O)c2cccc3ccccc23)c1	0	3	2	16	/	/
Cc1ccc(NCc2nc(SCC(=O)Nc3ccccc3)n[nH]2)cc1	0	-6	-4	6	/	/
Cc1ccccc1-c1nc(CS(=O)(=O)CC(=O)NCc2ccc3c(c2)OCO3)c(C)o1	83*	-5	-6	9	0	89	GRK2 CP2=11;FAM quench SP=97
O=C(O)c1cc(-c2ccc(Cl)c(Cl)c2)n(-c2ccccc2)n1	2	1	-5	-6	/	/
CCOC(=O)CNC(=O)Cn1cnc2c(nnn2-c2cccc(OC)c2)c1=O	0	-2	-4	10	/	/
CC(OC(=O)CNC(=O)c1ccc(Cl)c(Cl)c1)C(=O)N1CCOCC1 (stereo unspecified)	0	4	1	5	/	/
FC(F)(F)c1ccc(Cl)c(NC2=NCCCCC2)c1	0	0	-4	-8	/	/
O=C(Nc1ccc(N2CCCC2)c(Cl)c1)c1cccnc1	60*	38	-3	5	-14	37*
